“And” between values parts separate entries of the source, which are not always exact repeats. Equal values may be shown once. Records with an inconclusive call do not appear. Where a call stands in place of a potency, no number is given. The source made the active and inactive calls. Unless noted, calls come from the whole dose curve; as a rule, active = well fitted curve in the direction sought with a large enough effect; inconclusive = small, poorly fitted or top-dose-only effect, or another doubt; inactive = no such curve, though single readings can be large; an effect the other way counts as inactive or inconclusive.
Legend:
[1] = P-glycoprotein substrates identified in KB-3-1 adenocarcinoma cell line, qHTS therapeutic library screen (AID 1346986); note: nearly all actives have a fitted effect of over 60% in size;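 note: potency is the fitted concentration of half-maximal effect; potency is for cytotoxicity meaning loss of cell viability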
In short: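 Dose-response cytotoxicity, KB-3-1 vs P-gp-high KB-8-5-11, no colchicine in assay medium. Read: CellTiter-Glo at 72 h.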

[2] = P-glycoprotein substrates identified in KB-8-5-11 adenocarcinoma cell line, qHTS therapeutic library screen (AID 1346987); note: nearly all actives have a fitted effect of over 65% in size; note: potency is the fitted concentration of half-maximal effect
In short: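 In this qHTS, P-gp-rich KB-8-5-11 cells received library compounds across a concentration range. Viability was quantified by luminescence after 72 h at 37 degree C.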

[3] = Primary qHTS for inhibitors of nuclear receptor binding SET domain protein 2 (NSD2) in an isogenic RCH-ACV NSD2 p.E1099K mutant (9B) (AID 1645876); note: nearly all actives have a fitted effect of over 70% in size; note: potency is the fitted concentration of half-maximal effect
[4] = Primary qHTS for inhibitors of nuclear receptor binding SET domain protein 2 (NSD2) in an RCH-ACV wild type WT cells (2C) (AID 1645877); note: nearly all actives have a fitted effect of over 70% in size; note: potency is the fitted concentration of half-maximal effect
[5] = biological target: Catechol O-methyltransferase (Homo sapiens) (UniProt P21964); experiment: Confirmatory Screen for Target Class Profiling of Small Molecule Inhibitors of Methyltransferases (AID 1745852; calls by dose curve; note: potency is the fitted concentration of half-maximal effect); settings: MTase-Glo luminescence, SAH detection, recombinant enzyme; measured here: COMT max response; stronger effect = lower value
Chain of Catechol O-methyltransferase (Homo sapiens) (P21964 whole entry, looked up): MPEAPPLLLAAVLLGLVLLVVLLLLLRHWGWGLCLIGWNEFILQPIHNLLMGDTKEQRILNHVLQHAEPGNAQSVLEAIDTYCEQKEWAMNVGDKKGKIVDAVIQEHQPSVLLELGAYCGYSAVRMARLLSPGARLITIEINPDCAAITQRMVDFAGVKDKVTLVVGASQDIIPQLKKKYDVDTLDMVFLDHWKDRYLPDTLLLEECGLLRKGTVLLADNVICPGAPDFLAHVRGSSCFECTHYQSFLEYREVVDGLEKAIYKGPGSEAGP

[6] = biological target: Guanidinoacetate N-methyltransferase (Homo sapiens) (UniProt Q14353); experiment: as above; settings: activity change, negative = inhibition: at 57.3 µM (top of the series) unless noted
[7] = biological target: Nicotinamide N-methyltransferase (Homo sapiens) (UniProt P40261); experiment: as above; settings: MTase-Glo luminescence, SAH detection, recombinant enzyme; measured here: NNMT max response; stronger effect = lower value
Chain of Nicotinamide N-methyltransferase (Homo sapiens) (P40261 whole entry, looked up): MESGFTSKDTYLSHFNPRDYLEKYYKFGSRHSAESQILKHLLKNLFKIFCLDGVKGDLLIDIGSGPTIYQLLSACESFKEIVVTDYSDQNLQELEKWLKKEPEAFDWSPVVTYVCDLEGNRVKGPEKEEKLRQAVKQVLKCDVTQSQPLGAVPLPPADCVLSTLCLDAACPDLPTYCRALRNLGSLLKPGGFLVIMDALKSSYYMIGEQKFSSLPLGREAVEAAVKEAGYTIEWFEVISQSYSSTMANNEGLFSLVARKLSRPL

[8] = biological target: Phenylethanolamine N-methyltransferase (Homo sapiens) (UniProt P11086); experiment: as above; settings: MTase-Glo luminescence, SAH detection, recombinant enzyme; measured here: PNMT max response; stronger effect = lower value
Chain of Phenylethanolamine N-methyltransferase (Homo sapiens) (P11086 whole entry, looked up): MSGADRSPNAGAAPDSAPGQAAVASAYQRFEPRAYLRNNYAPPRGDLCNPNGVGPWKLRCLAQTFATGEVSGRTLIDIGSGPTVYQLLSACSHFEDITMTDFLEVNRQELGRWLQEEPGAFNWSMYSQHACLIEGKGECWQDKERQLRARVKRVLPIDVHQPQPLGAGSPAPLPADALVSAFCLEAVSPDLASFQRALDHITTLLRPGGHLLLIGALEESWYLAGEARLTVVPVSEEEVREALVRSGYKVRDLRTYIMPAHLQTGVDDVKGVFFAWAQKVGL

[9] = biological target: Glutathione peroxidase 1 (Homo sapiens) (UniProt P07203); experiment: Primary qHTS Assay for Inhibitors of Recombinant Selenoprotein Glutathione Peroxidase 1 (GPX1) (AID 1845191); note: nearly all actives have a fitted effect of over 65% in size; note: potency is the fitted concentration of half-maximal effect
Chain of Glutathione peroxidase 1 (Homo sapiens) (P07203 whole entry, looked up): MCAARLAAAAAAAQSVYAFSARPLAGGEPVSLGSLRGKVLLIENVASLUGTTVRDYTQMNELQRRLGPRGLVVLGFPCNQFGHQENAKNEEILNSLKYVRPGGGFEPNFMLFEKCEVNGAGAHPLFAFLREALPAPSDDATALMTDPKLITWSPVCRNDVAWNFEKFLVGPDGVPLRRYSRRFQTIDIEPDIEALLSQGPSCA
In short: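 NADPH consumption tracked by fluorescence at 340/450 nm between t=0 and t=15 min, room temperature. Final mix: 10 nM GPX1, 100 nM glutathione reductase, 1 mM GSH, 0.5 mM NADPH, 0.5 mM cumene hydroperoxide, 0.01% BSA; 30 min compound–enzyme preincubation.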

[10] = NCATS anti-infectives library activity on HEK293 viability as a counter-qHTS vs the C. elegans viability qHTS (AID 1745854)
In short: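 CellTiter-Glo luminescence, read on a CCD imager, scored viability of HEK293 cells after 24 hr compound exposure at 37C. Library tested in several concentrations, 1:5 steps, up to 41.7 uM; digitonin served as control.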

[11] = qHTS drug screen for cell cycle checkpoint inhibitors in PARPi-resistant BRCA-mutant ovarian cancer cell lines. (AID 1963452; calls by dose curve); settings: PEO1/OlaR viability, CellTiter-Glo luminescence, 96 h, stronger effect = lower value
In short: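 PEO1, PEO4 and PEO1/OlaR ovarian cancer cells, 600 per well, exposed 96 h at 37C to a dilution series. Viability read by CellTiter-Glo luminescence, normalized to DMSO and empty wells; activity summarized as Z-AUC.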

[12] = biological target: Phospholipid hydroperoxide glutathione peroxidase GPX4 (Homo sapiens) (UniProt P36969); experiment: Primary qHTS Assay for Inhibitors of Recombinant Selenoprotein Glutathione Peroxidase 4 (GPX4) (AID 1845192); settings: outcome: dose series up to 50 µM unless noted; note: nearly all actives have a fitted effect of over 65% in size
Chain of Phospholipid hydroperoxide glutathione peroxidase GPX4 (Homo sapiens) (P36969 whole entry, looked up): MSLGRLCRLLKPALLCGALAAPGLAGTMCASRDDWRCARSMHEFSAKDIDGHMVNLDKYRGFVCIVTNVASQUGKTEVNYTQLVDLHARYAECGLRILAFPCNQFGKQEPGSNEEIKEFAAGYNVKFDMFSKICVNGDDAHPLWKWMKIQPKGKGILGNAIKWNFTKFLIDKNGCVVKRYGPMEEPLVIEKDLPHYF
In short: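 NADPH consumption followed by fluorescence at 340/450 nm, t=0 and after 15 min at room temperature. Reaction started with cumene hydroperoxide (0.5 mM final) after 30 min compound–GPX4 preincubation; final 200 nM GPX4, 100 nM GR, 1 mM GSH, 0.5 mM NADPH.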

[13] = test system: Zika virus NS2B-NS3 protease; experiment: Primary screen GU AMC qHTS for Zika virus inhibitors (AID 1347154); note: nearly all actives have a fitted effect of over 70% in size
In short: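 Fluorogenic AMC-substrate cleavage by noncovalent NS2B-NS3 protease complex (25 nM, pH 8.0 Tris buffer with Tween 20) followed for 15 minutes at room temperature (~20% conversion). Percent inhibition from ex340/em450 signal change, fitted by 4-parameter Hill equation.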

[14] = Primary qHTS for small molecule stabilizers of the endoplasmic reticulum resident proteome: Secreted ER Calcium Modulated Protein (SERCaMP) assay (AID 1508630)
In short: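 The SH-SY5Y reporter protocol was run at 3 concentrations up to 38.3 uM (primary) or 11 concentrations (follow-up): 16 h compound, 100 nM thapsigargin for 4 h, then extracellular luciferase luminescence.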

[15] = measured here: PEO1 parental Z-AUC

Oc1cc(CNC(=S)/C=C/c2cc(O)c(O)c(Br)c2)cc(O)c1O
Potency [1]: 7.31 µM (active)
Potency [2]: 7.31 µM (active)
Potency [3]: 1.16 µM (active)
Potency [4]: 1.03 µM (active)
activity [5]: -46.2%
activity change, negative = inhibition [6]: -4.79%
activity [7]: -0.986%
activity [8]: -0.984%
Potency [9]: 8.06 µM (active)

COc1ccc2nc3ccc(OC)cc3c(SCCCN)c2c1
Potency [1]: inactive
Potency [2]: inactive
Potency [3]: inactive
Potency [4]: inactive

COc1cc2c(cc1OC)/C(=C/c1ccc(O)cc1)C(=O)N2
Potency [1]: inactive
Potency [2]: inactive
Potency [9]: inactive

Cc1ccc(Cl)cc1NC(=O)c1nc[nH]c1C(=O)Nc1nc2ccccc2[nH]1
Potency [1]: inactive
Potency [2]: inactive
Potency [3]: inactive
Potency [4]: inactive
Potency [9]: inactive

CCCCCCCCCCCCCC#CC(=O)[C@@H]1COC(C)(C)N1C(=O)OC(C)(C)C
Potency [1]: inactive
Potency [2]: inactive
Potency [3]: 13 µM (active)
Potency [4]: 16.4 µM (active)
Potency [9]: inactive

C/C(=C1/C(=O)Nc2ccc(NC(N)=O)cc21)c1ccc[nH]1
Potency [1]: 4.61 µM (active)
Potency [2]: 4.61 µM (active)
Potency [3]: 1.64 µM (active)
Potency [4]: 1.84 µM (active)
Potency [9]: inactive

OC[C@H]1O[C@@H](O[C@@H]2OC=C[C@H]3[C@H](O)[C@@H]4O[C@]4(CO)[C@@H]23)[C@H](O)[C@@H](O)[C@@H]1O
Potency [1]: inactive
Potency [2]: inactive
Potency [3]: inactive
outcome [10]: inactive

NC1CCCN(c2c(/C=C3\SC(=O)NC3=O)cccc2-c2ccccc2)C1 (centres undefined)
Potency [1]: inactive
Potency [2]: inactive
Potency [9]: inactive
Z-AUC [11]: -0.874 (inactive)
Z-AUC [11, 15]: -0.352
Z-AUC ([11]; measured here: PEO4 Z-AUC): -1.12

CC(C)n1nc(-c2ccc(NC(=O)Nc3cccc(C(F)(F)F)c3)cc2)c2c(N)ncnc21
Potency [1]: 1.03 µM (active)
Potency [2]: 4.11 µM (active)
Potency [3]: 0.366 µM (active)
activity [5]: -1.63%
activity change, negative = inhibition [6]: 0%
activity [7]: -74.3%
activity [8]: -1.08%
Potency [9]: inactive

c1nc(NCC2CCOC2)c2cc(-c3ccc4c(c3)OCO4)ccc2n1 (centres undefined)
Potency [1]: inactive
Potency [2]: inactive
Potency [3]: 16.4 µM (active)
activity [5]: -39.2%
Potency [6]: 42.9 µM (active)
activity [7]: -29.1%
activity [8]: -63.5%
Potency [9]: inactive

CC(Sc1nc2c(cnn2-c2cccc(Cl)c2)c(=O)[nH]1)C(N)=O (centres undefined)
Potency [1]: inactive
Potency [2]: inactive
Potency [3]: inactive
Potency [4]: inactive
Potency [9]: inactive

O=C(NCCO)c1cc(C(=O)NCCO)cc(C(=O)NCCO)c1
Potency [1]: inactive
Potency [2]: inactive
Potency [3]: inactive
Potency [4]: inactive
Potency [9]: inactive

CS(=O)(=O)c1ccc([C@@H](C[C@H]2CCC(=O)C2)C(=O)Nc2cnccn2)cc1Cl
Potency [1]: inactive
Potency [2]: inactive
Potency [3]: inactive
Potency [4]: inactive
Potency [9]: inactive

O=C1Cc2c([nH]c3ccc([N+](=O)[O-])cc23)-c2ccccc2N1
Potency [1]: 1.78 µM (active)
Potency [2]: 2.52 µM (active)
Potency [3]: 0.796 µM (active)
Potency [4]: 0.632 µM (active)
Potency [9]: inactive

C[n+]1cc(NC(=O)c2cccc(C(=O)Nc3cc4ccccc4[n+](C)c3)n2)cc2ccccc21
Potency [1]: 16.4 µM (active)
Potency [2]: inactive
Potency [4]: inactive
Potency [9]: inactive

C=CC(=O)Nc1cccc(Nc2nc(Nc3ccccc3)ncc2C)c1
Potency [1]: 18.4 µM (active)
Potency [2]: 13 µM (active)
Potency [3]: 8.2 µM (active)
Potency [4]: 8.2 µM (active)
Potency [9]: inactive

Cc1cc(Nc2nn(-c3ccccc3)c(=O)c3ccccc23)n[nH]1
Potency [1]: 6.51 µM (active)
Potency [2]: 11.6 µM (active)
Potency [3]: 1.16 µM (active)
Potency [9]: inactive

Cc1cc(C)c(/C=C2\C(=O)Nc3ccc(Cl)cc32)[nH]1
Potency [1]: inactive
Potency [2]: inactive
Potency [3]: inactive
Potency [4]: inactive
Potency [9]: inactive

CN1CCN(c2nc(C3=C(c4c[nH]c5ccccc45)C(=O)NC3=O)c3ccccc3n2)CC1
Potency [1]: inactive
Potency [2]: inactive
Potency [3]: 16.4 µM (active) and 16.6 µM (active)
Potency [4]: 14.8 µM (active)
Potency [9]: inactive
Potency [12]: inactive
Z-AUC [11]: 1.37 (inactive)
Z-AUC [11, 15]: 0.875
Z-AUC ([11]; measured here: PEO4 Z-AUC): 0.634

O=C(Nc1cccc(Nc2nccc(Nc3cccc(C(F)(F)F)c3)n2)c1)C1CC1
Potency [1]: 5.8 µM (active)
Potency [2]: 5.8 µM (active)
Potency [3]: 3.66 µM (active)
Potency [9]: inactive

Cc1ccc(NS(=O)(=O)c2cc3c(cc2NCCO)NC(=O)CC3)cc1C
Potency [1]: inactive
Potency [2]: inactive
Potency [3]: inactive
Potency [9]: inactive

CCOC(=O)N1CCN(C(=O)Cn2sc3nc(C)cc(C)c3c2=O)CC1
Potency [1]: inactive
Potency [2]: inactive
Potency [9]: inactive

N#Cc1c2nc3ccccc3nc2n2ccc(NC(=O)c3cccs3)cc12
Potency [1]: 23.1 µM (active)
Potency [2]: 20.6 µM (active)
Potency [3]: 1.16 µM (active)
Potency [4]: 1.16 µM (active)
Potency [9]: inactive

O=c1cc(N2CCNCC2)oc2c(-c3ccccc3)cccc12
Potency [1]: 7.31 µM (active)
Potency [13]: inactive
Potency [14]: inactive

CC/C=C\CC1C(=O)CCC1CC(=O)OC (centres undefined)
Potency [1]: inactive
Potency [2]: inactive
Potency [3]: inactive
Potency [4]: inactive
Potency [9]: inactive

CC(C)OC(=O)OCOP(=O)(COC(C)Cn1cnc2c(N)ncnc21)OCOC(=O)OC(C)C (centres undefined)
Potency [1]: inactive
Potency [2]: inactive
Potency [4]: inactive

CCCCCC1CC1CC1CC1CCCCCCCC(=O)O (centres undefined)
Potency [1]: inactive
Potency [2]: inactive
Potency [3]: inactive
Potency [4]: inactive
Potency [9]: inactive

COC(=O)C#Cc1ccc([N+](=O)[O-])cc1
Potency [1]: 13 µM (active)
Potency [2]: 18.4 µM (active)
Potency [3]: 4.61 µM (active)
Potency [4]: 4.11 µM (active)
Potency [9]: inactive

Cc1nc(CNc2ncnc3ccc(-c4ccc5c(c4)OCO5)cc23)cs1
Potency [1]: inactive
Potency [2]: inactive
Potency [9]: inactive
